According to publication PMC12136788:
Where a chain is given by its changes, count along the chain named. In all, about 24,000 sequences were measured (“enrichment r”: median about 0.99, highest 2% from about 3.7 on). For the sample, the highest values were picked, then their nearest neighbours and some sequences at random.

T1: UNK ZnF1-3 (human, UniProt Q9C0B0 31-174)
T1 sequence: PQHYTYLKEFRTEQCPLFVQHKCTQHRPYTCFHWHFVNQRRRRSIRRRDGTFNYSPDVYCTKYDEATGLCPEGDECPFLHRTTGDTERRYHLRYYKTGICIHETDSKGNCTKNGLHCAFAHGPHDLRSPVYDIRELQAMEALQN

B1: chrX:117107323:117107324:-_ENSG00000003096_ENST00000371878|hu_mus|motif|central (ssRNA)
RNA: GGGAGUUCUACAGUCCGACGAUCUUUGAGCUGCAACAGUACAAAUGGGAUAUAAACCUCAGCAUAGCCUUAGGCCACAGCGGAUAGAGAUCAGUGACUAAAUUCAGCAGCCCGCUUUCCUCCUGUGAAAGCUCUGGCCACACACAACAGAGGAUUGAGCAUCA
B2: chr16:18799448:18799449:-_ENSG00000134419_ENST00000563390|perfect_dup|FALSE|FALSE (ssRNA)
RNA: GGGAGUUCUACAGUCCGACGAUCCCUUCCUGUGAGGUUCACAACAAUCUUCCCAGCUCUGUGAUCAUCAAUGAUCUCAAAUUCACCAAUGUAUCCGUGCUUCAUCAUCACGGUUAAGAACCGAACGAUGACUUUAGAACAUGGCAACAGAGGAUUGAGCAUCA
B3: 99623494_99624154_931_CDS_ENSMUSG00000067567_ENSMUST00000087916|mouse|control|control (ssRNA)
RNA: GGGAGUUCUACAGUCCGACGAUCCUGAAUGGGCACAUUGACACUGUAGUACCGUCCUUUCCCCAGGCCAACAUCAGACAUGUCACCUGUUCCUGGGAAAAAUCCUGGGGAGAACUUGUGCAGGGACACAGUCAUAACCUUCGACAACAGAGGAUUGAGCAUCA
B4: chr1:172123744:172123745:-_ENSMUSG00000026667_ENSMUST00000150821|mus_hu|motif|central (ssRNA)
RNA: GGGAGUUCUACAGUCCGACGAUCAAACGCAUUGUUCACACUUUUUAGGAAUAUAGGAAAGUGGAAAAUAAAAGUUCUUUGCGGUUCAGCAGGAAAGAGUUUAAAAGACUUGAAUGGAAAUCAGAAAUUUAGGGAUUUGAGAAACAACAGAGGAUUGAGCAUCA
B5: 37607701_37614754_715_CDS_ENSG00000102710_ENST00000475892|human|control|control (ssRNA)
RNA: GGGAGUUCUACAGUCCGACGAUCGCUCUCAAGCAAAAGUUUGUCUUCCUGGGUCCAUUUGUGGUUAUCACUUGUUAUUGAAUGUACAUCACAAAUUAAAGUCUGCAUUGUUGGACGUAAGAGAAUGUGCCGACUUUGGUAACCCAACAGAGGAUUGAGCAUCA
B6: chr2:183789671:183789672:-_ENSG00000061676_ENST00000360982|hu_hu|motif|central (ssRNA)
RNA: GGGAGUUCUACAGUCCGACGAUCUGGCAGGUACACUUGAAUUUCAAAAAUUUAAAACAUAUAUAAAAAGUGGUUAGGGACGGACAUUUGUAUCAACAGUUGAUAAAUGUCUAAGAUUGUUUAUUAUACAGCAGGGUACAAUGGCAACAGAGGAUUGAGCAUCA
B7: chr2:183789671:183789672:-_ENSG00000061676_ENST00000360982|hu_hu|FALSE|FALSE (ssRNA)
RNA: B6 RNA with G81U, G82A
B8: chr9:14812383:14812384:-_ENSMUSG00000031934_ENSMUST00000164273|mus_mus|mus_mus_mus_hu_True|68_88 (ssRNA)
RNA: GGGAGUUCUACAGUCCGACGAUCAUAGCCCAGGUAGAUACACGCUAACAGUAUAACGAUGAGUGUCACCAGCCGGCAGCUAAUGUACUUGAUGAUUAAAUUAUUAGAAUUUUUCUUUGUCUUCAAGUACUGCUCCACAAUUGGCAACAGAGGAUUGAGCAUCA
B9: chr19:42259214:42259215:+_ENSMUSG00000018820_ENSMUST00000165783|mus_mus|FALSE|FALSE (ssRNA)
RNA: GGGAGUUCUACAGUCCGACGAUCGCUAUAGUGACUGCUGCAGACUCAGAGACACUAGGAAAGUUGCAAGUGUAUAUUUUCUAUCUAAAUUUCUAACUAAAAUUUGCCCUGUUUUAUUCACUGGCCCAAAGGAUUCUUUUUUAACAACAGAGGAUUGAGCAUCA
B10: 142051865_142054343_4063_CDS_ENSG00000114127_ENST00000264951|human|control|control (ssRNA)
RNA: GGGAGUUCUACAGUCCGACGAUCUGACUGUACUUCAUUUUCUUUGGAGAUAUUCAAAGAUGCUAAAAAGUUCUCAAUUCCAGAGUUAGGCUGCUUAUUGGACAUUUUUUGGGACCAACACUCAGCUUUAGGACUCUUACACUCCAACAGAGGAUUGAGCAUCA
B11: chr3:102833055:102833056:+_ENSMUSG00000068823_ENSMUST00000029446|mus_mus|FALSE|FALSE (ssRNA)
RNA: GGGAGUUCUACAGUCCGACGAUCUCAGUAGUAUUUGCUGACUCUUCUUUUUUCAGCACAAGUUCCAAAGGAUGAAAGUUGCUAGUAUUUAAAAAAAGAAAAAAAAAAGAAAAAGAAAAAAAGAAAAAAAAAAGGAGAGCGAGACAACAGAGGAUUGAGCAUCA
B12: chr11:44378942:44378943:+_ENSMUSG00000019189_ENSMUST00000019333|mus_mus|motif|central (ssRNA)
RNA: GGGAGUUCUACAGUCCGACGAUCUUUAAAUUUAUUAAGACAUUCAGCUAUGUCUGUCAGUCUACAUCCAAAUUUGCGGCGGAAAACAAAGGAAAACCACACCCCACAGUAGGAAUACCAAGUCUGAAAUACACUUUUUUUUGACAACAGAGGAUUGAGCAUCA
B13: chr3:102833055:102833056:+_ENSMUSG00000068823_ENSMUST00000029446|mus_mus|motif|central (ssRNA)
RNA: B11 RNA with U82G, A83G
B14: chr8:93522421:93522422:+_ENSMUSG00000056608_ENSMUST00000048665|mus_hu|FALSE|FALSE (ssRNA)
RNA: GGGAGUUCUACAGUCCGACGAUCAGACUGGAUCAUUGCUUGAAGAUGAAAAUCAGAAGCAGCUGGAUUGUAAGUAUCUCUAAAUUCUCCAAGUAUUUUCUCCUCAGCACCUUUUAUAAGAUAUGGAUGAUUACAACAUUUCCUCAACAGAGGAUUGAGCAUCA
B15: chr8:117878989:117878990:-_ENSG00000164754_ENST00000297338|hu_hu|hu_hu_hu_mus_True|8_8 (ssRNA)
RNA: GGGAGUUCUACAGUCCGACGAUCCCAGAGGCCCUCGUUUACUGAGGACAAAAUGUGCGUAGAACAUUUUUCUUAUUUGCUAUGAAAUAAGAAGAAACCUGGAUCUCGGCGGGGAGCCGGGAGGGGUUGGGUGGCCCGGGAGGGCAACAGAGGAUUGAGCAUCA
B16: chr3:100058692:100058693:+_ENSG00000114021_ENST00000480073|hu_mus|motif|central (ssRNA)
RNA: GGGAGUUCUACAGUCCGACGAUCAUAGUCAGGAAAGUAGGUUGUUCCAUAUGGAGAAUUGAAGCACUCAGGCAGAGAAACGGUGUUGGCACCUUGCUUUGCUGCCUCCCGCACUAGGCUACAAGCCCGGGUAAGGUUAUCUGACAACAGAGGAUUGAGCAUCA
B17: chr10:1038552:1038553:+_ENSG00000107937_ENST00000545048|hu_hu|FALSE|FALSE (ssRNA)
RNA: GGGAGUUCUACAGUCCGACGAUCCAUAGAACGGAUGAAUAUCAUCCAAUUUGGGGAAAUCUGUUAGAAUUUGUGAAAGUCUAUCAUGGUAAUUCUGUUGAGUAAAUUUGACUUUUCUCAUGUAAAAAUGUCUAAUGCGAUGUACAACAGAGGAUUGAGCAUCA
B18: chr9:91931296:91931297:+_ENSG00000123975_ENST00000314355|hu_hu|hu_hu_hu_mus_True|48_108 (ssRNA)
RNA: GGGAGUUCUACAGUCCGACGAUCAGAUUGACGAUCCCCAGCUGCACUUCAUUUUUGUUGUUCUUUUGGAAGAGGUCGUCUAAAGAGAAGAAUAUGUGGUUCUGGCUCAUGAAUCAUGUAAUGAACCCAUCCUAGACUCUGUUGCAACAGAGGAUUGAGCAUCA
B19: chr2:62103349:62103350:-_ENSG00000115484_ENST00000544079|hu_mus|motif|central (ssRNA)
RNA: GGGAGUUCUACAGUCCGACGAUCAAUAUAGGCUCUCUCCUCUCGAAGCACUCGAUCCAUCUGGGCAUAGUCAGAUACGGCGGUUUGAUUAUCCAUAUCUGUUUUAGGAGCAGAUAAGCAAAACUGAAUAAGCCCAAUCUUAGCCAACAGAGGAUUGAGCAUCA
B20: chr20:57486015:57486016:+_ENSG00000087460_ENST00000306090|hu_mus|FALSE|FALSE (ssRNA)
RNA: GGGAGUUCUACAGUCCGACGAUCCCUUUUUUUUCUUUUUCUUCUGUAGGCCGCCUUAAGCUUACUAAAUUUGGAACAUCUAAGCAAGCUGAAGGGAAGAGGGGUUUUUCAGAAUCACUGGGGGAAAAAGGAAAGGUUGCGGUGCAACAGAGGAUUGAGCAUCA
B21: chr2:170668292:170668293:+_ENSG00000138385_ENST00000260956|hu_mus|motif|central (ssRNA)
RNA: GGGAGUUCUACAGUCCGACGAUCACCUAAUUCGCUUUUCUUUUUAAAAGCUUCUGAAGACAAAAAGCAGCUUAAAAUCGGACGGAGGAAUAAAAACACUGCUUACUAAAUAAACUACUUGUCUCUAGCACCAUUUUCUCUUUUCAACAGAGGAUUGAGCAUCA
B22: chr1:35650007:35650008:-_ENSG00000116560_ENST00000357214|hu_hu|motif|central (ssRNA)
RNA: GGGAGUUCUACAGUCCGACGAUCAUCCAUAAAAAGAUAGCUUUCUUACUAAAAUGCAAGAAUUUAAAAGAUUGGUAUCGGAACAAAAAAACAAAACAAACUGGAAUGAAAGCCUAAAUAUCACAUCUAAAAUCGGGGUUUUUUCAACAGAGGAUUGAGCAUCA
B23: chr7:93623566:93623567:-_ENSG00000105829_ENST00000222547|hu_hu|FALSE|FALSE (ssRNA)
RNA: GGGAGUUCUACAGUCCGACGAUCGAACAAAUUCCAAAUUCACAAUUACAUGCAUCACCUCAGUUUAAUAAUCCAAUAAAUGAUAAAAAAGACAAAUAAAGAAAACAGCAUCAUAUAGCACAGCAGCUUUGUUUGGCUCCCUCUCAACAGAGGAUUGAGCAUCA
B24: chr19:41288892:41288893:-_ENSMUSG00000025016_ENSMUST00000025989|mus_mus|motif|central (ssRNA)
RNA: GGGAGUUCUACAGUCCGACGAUCUGGAUGGAACUGAGAAAGCUGGUUAAUUUUAAGAUAAAUAAAUGAGGUUGAUCCAAACGGAGAUUAAGAUGACAGCAGAUAUAUUCCAUGCAGAAUUGAAUAGCUUUUAAUUUUGUUUUUCAACAGAGGAUUGAGCAUCA
B25: 203424622_203424742_3669_3pUTR_ENSG00000204217_ENST00000374580|human|control|control (ssRNA)
RNA: GGGAGUUCUACAGUCCGACGAUCUUUUAUUUUUAAACAUCUUCUGCAUGUUUAAAUGAUGCAAAAAAUAAUUUCACUCCAUAGGCUUGAAAACAUUUCACAGACAGUUCAUUCCUAUAUCUUUAGACACCAUGGUUGUAGCAGCAACAGAGGAUUGAGCAUCA

Target: T1, UNK ZnF1-3
Assay: nsRBNS (natural sequence RNA bind-n-seq); RBNS binding buffer (assumed for nsRBNS): 25 mM Tris pH 7.5, 150 mM KCl, 3 mM MgCl2, 0.01% Triton X-100, 500 ug/ml BSA, 20 U/ml SUPERase-In, 4 C; UNK is unkempt and MSI1 is Musashi-1; names of the RNAs are library labels; protein concentration not given here; high values mean tight binding

Binder | binding signal [enrichment R]
B1 | 1.34
B2 | 0.793
B3 | 0.68
B4 | 3.57
B5 | 0.803
B6 | 6.64
B7 | 4.06
B8 | 1.31
B9 | 1.32
B10 | 0.644
B11 | 5.11
B12 | 1.46
B13 | 8.15
B14 | 1.27
B15 | 1.2
B16 | 1.65
B17 | 0.818
B18 | 0.894
B19 | 1.05
B20 | 1.66
B21 | 1.16
B22 | 4.37
B23 | 2.97
B24 | 5.2
B25 | 0.637
